Source: the supplement of paper PMC12350171
Structures can show the parent of a compound that is named as a salt. Unmarked numbers belong to inactive results.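 How the source made its calls: active = AUC significantly below DMSO controls by Student t-fit with adjusted P under 0.01; inactive = not significantly reduced.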

Each compound was assayed on Haemophilus parainfluenzae (assay: growth AUC normalised to DMSO control (fraction of control); higher = less growth inhibition, active = hit call of the paper). Details: 20 µM.
Procedure, shortened: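 Pathogens were passaged twice under anaerobic conditions, then inoculated into pre-reduced mGAM plates at a starting OD578 of 0.01, with compound at 20 μM and 1% DMSO, and sealed with breathable membranes. For Haemophilus parainfluenzae, the medium was supplemented with hemin and NAD. OD578 was read every hour for 24 h in three biological replicates. Growth-curve AUC was calculated by the trapezoidal rule up to the exponential-to-stationary transition and normalised to DMSO controls on the same plate.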

Q: For `CC(C)Cn1cnc2c(N)nc3ccccc3c21` [Imiquimod], which “growth AUC normalised to DMSO control” value is on record?
A: 1.08

Q: With `CC(C)(CO)[C@@H](O)C(=O)NCCCO` [(D)-Panthenol] as the compound, how does the “growth AUC normalised to DMSO control” value read?
A: 0.991

Q: `CC1(C)S[C@@H]2[C@H](NC(=O)[C@H](N)c3ccc(O)cc3)C(=O)N2[C@H]1C(=O)O` [Amoxicillin] was tested. Which “growth AUC normalised to DMSO control” value did it give?
A: 0.0371 (active)

Q: For `Cc1ccnc(NS(=O)(=O)c2ccc(N)cc2)n1` [Sulfamerazine], which “growth AUC normalised to DMSO control” value is on record?
A: 0.994

Q: For `CCN(CC)CC#CCOC(=O)C(O)(c1ccccc1)C1CCCCC1` (centres undefined) [Oxybutynin chloride], which “growth AUC normalised to DMSO control” value is on record?
A: 0.952

Q: Which “growth AUC normalised to DMSO control” value does the source give for `CCOc1ccc(NC(C)=O)cc1` [Phenacetin] here?
A: 0.924

Q: Which “growth AUC normalised to DMSO control” value does the source give for `CN(C)CCCN1c2ccccc2CCc2ccccc21` [Imipramine hydrochloride] here?
A: 0.923

Q: `CCC(Cc1c(I)cc(I)c(N)c1I)C(=O)O` (centres undefined) [Iopanoic acid] was tested. Which “growth AUC normalised to DMSO control” value did it give?
A: 0.971

Q: For `C#C[C@]1(O)CC[C@H]2[C@@H]3CCc4cc(OC)ccc4[C@H]3CC[C@@]21C` [Mestranol], which “growth AUC normalised to DMSO control” value is on record?
A: 1.02

Q: Which “growth AUC normalised to DMSO control” value does the source give for `CN(C)CCCOc1nn(Cc2ccccc2)c2ccccc12` [Benzydamine hydrochloride] here?
A: 0.964

Q: Which “growth AUC normalised to DMSO control” value does the source give for `CN1C(=O)CC(c2ccccc2)C1=O` (centres undefined) [Phensuximide] here?
A: 1.01

Q: `CCN(CC)CCCC(C)Nc1ccnc2cc(Cl)ccc12` (centres undefined) [Chloroquine diphosphate] was tested. Which “growth AUC normalised to DMSO control” value did it give?
A: 1.01

Q: Which “growth AUC normalised to DMSO control” value does the source give for `CC(=O)Nc1nnc(S(N)(=O)=O)s1` [Acetazolamide] here?
A: 0.959

Q: For `CN(Cc1cnc2nc(N)nc(N)c2n1)c1ccc(C(=O)N[C@@H](CCC(=O)O)C(=O)O)cc1` [Amethopterin], which “growth AUC normalised to DMSO control” value is on record?
A: 0.0201 (active)

Q: For `CC(C)/N=c1\cc2n(-c3ccc(Cl)cc3)c3ccccc3nc-2cc1Nc1ccc(Cl)cc1` [Clofazimine], which “growth AUC normalised to DMSO control” value is on record?
A: 1

Q: For `CCCC(CCC)C(=O)O` [Valproic acid], which “growth AUC normalised to DMSO control” value is on record?
A: 1.04

Q: For `CC(=C(CCO)SSCC1CCCO1)N(C=O)Cc1cnc(C)nc1N` (stereo in doubt) [Fursultiamine hydrochloride], which “growth AUC normalised to DMSO control” value is on record?
A: 0.986

Q: For `OCCOCCN1CCN(C(c2ccccc2)c2ccc(Cl)cc2)CC1` (centres undefined) [Hydroxyzine dihydrochloride], which “growth AUC normalised to DMSO control” value is on record?
A: 0.978

Q: `CC[C@H]1OC(=O)[C@H](C)[C@@H](O[C@H]2C[C@@](C)(OC)[C@@H](O)[C@H](C)O2)[C@H](C)[C@@H](O[C@@H]2O[C@H](C)C[C@H](N(C)C)[C@H]2O)[C@](C)(O)C[C@@H](C)CN(C)[C@H](C)[C@@H](O)[C@]1(C)O` [Azithromycin] was tested. Which “growth AUC normalised to DMSO control” value did it give?
A: 0.0436 (active)

Q: `CC1CC(OC(=O)c2ccccc2O)CC(C)(C)C1` (centres undefined) [Homosalate] was tested. Which “growth AUC normalised to DMSO control” value did it give?
A: 0.983

Q: With `CCN(CC)CCOC(=O)C(c1ccccc1)c1ccccc1` [Adiphenine hydrochloride] as the compound, how does the “growth AUC normalised to DMSO control” value read?
A: 1.02

Q: Which “growth AUC normalised to DMSO control” value does the source give for `COC(=O)CCc1ccc(OCC(O)CNC(C)C)cc1` (centres undefined) [Esmolol hydrochloride] here?
A: 1.09

Q: For `CNC(=C[N+](=O)[O-])NCCSCc1csc(CN(C)C)n1` [Nizatidine], which “growth AUC normalised to DMSO control” value is on record?
A: 0.993

Q: For `CCCN(CCC)C(=O)C(CCC(=O)O)NC(=O)c1ccccc1` (centres undefined) [Proglumide], which “growth AUC normalised to DMSO control” value is on record?
A: 1.03

Q: `CCCCc1oc2ccccc2c1C(=O)c1cc(I)c(OCCN(CC)CC)c(I)c1` [Amiodarone hydrochloride] was tested. Which “growth AUC normalised to DMSO control” value did it give?
A: 0.96

Q: How did the “growth AUC normalised to DMSO control” value turn out when `CCCOc1ccc(C(=O)OCCN(CC)CC)cc1N` [Proparacaine hydrochloride] was run?
A: 1.01

Q: Which “growth AUC normalised to DMSO control” value does the source give for `Nc1ccccc1S(N)(=O)=O` [o-Sulfanilamide] here?
A: 0.898

Q: Which “growth AUC normalised to DMSO control” value does the source give for `C=C(CC)C(=O)c1ccc(OCC(=O)O)c(Cl)c1Cl` [Ethacrynic acid] here?
A: 1.02

Q: `COc1ccc(C(=O)NCc2ccc(OCCN(C)C)cc2)cc1OC` [Itopride] was tested. Which “growth AUC normalised to DMSO control” value did it give?
A: 0.993

Q: How did the “growth AUC normalised to DMSO control” value turn out when `Cc1c(OCC(F)(F)F)ccnc1C[S+]([O-])c1nc2ccccc2[nH]1` (centres undefined) [Lansoprazole] was run?
A: 0.873

Q: With `c1cnc(N2CCN(Cc3ccc4c(c3)OCO4)CC2)nc1` [Piribedil] as the compound, how does the “growth AUC normalised to DMSO control” value read?
A: 1.02

Q: Which “growth AUC normalised to DMSO control” value does the source give for `OC(CCN1CCCCC1)(c1ccccc1)c1ccccc1` [Pridinol methanesulfonate salt] here?
A: 0.999

Q: `Cc1c(C)c2c(c(C)c1O)CCC(C)(COc1ccc(CC3SC(=O)NC3=O)cc1)O2` (centres undefined) [Troglitazone] was tested. Which “growth AUC normalised to DMSO control” value did it give?
A: 0.984

Q: How did the “growth AUC normalised to DMSO control” value turn out when `CCCCNc1ccc(C(=O)OCCN(C)C)cc1` [Tetracaine hydrochloride] was run?
A: 1.16
